Consider 21 targets from the supplement of paper PMC10849652.

What all share (assay): log2 fold change, soluble protein after heating vs DMSO (PISA); higher = thermal stabilisation; K562 cells, 10 uM, 30 min; active = over 0.2 and 3.5 SD of the protein, either way, in both replicates (recomputed)
Compound in one test: Cc1ccc(NC(=O)c2ccc(CN3CC[C@H](N(C)C)C3)c(C(F)(F)F)c2)cc1Nc1nccc(-c2cncnc2)n1 [bafetinib]
The procedure, abridged: (§1)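 K562 cells at 2×10^6 cells/mL were exposed to 10 μM compound for 30 min, then aliquots were heated for 3 min across 48°C-58°C, pooled, and extracted in PBS containing 0.5% NP-40 at 4°C. The supernatant after 21,000xg for 90 min was taken as soluble protein and measured by TMTpro 16plex LC-MS/MS with channel sums equalised. Thermal stability is reported relative to control samples, with values from duplicates. Fold changes are given on a log2 scale.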

Compound in test [1]: Cc1cccc(CC(=O)N2CCc3c2ccc(-c2cn(C)c4ncnc(N)c24)c3F)n1
In short, it runs like this:
as §1

Compound in a further test: Cc1cn(-c2cc(NC(=O)c3ccc(C)c(Nc4nccc(-c5cccnc5)n4)c3)cc(C(F)(F)F)c2)cn1 [nilotinib]
The procedure, abridged:
as §1

Compound in test [2]: Cc1nc(Nc2n[nH]c3c2CN(C(=O)N[C@H](CN(C)C)c2ccccc2)C3(C)C)c2sccc2n1
The procedure, abridged: as §1

Compound in the next test: Cc1nc(Nc2ncc(C(=O)Nc3c(C)cccc3Cl)s2)cc(N2CCN(CCO)CC2)n1 [dasatinib]
In short, it runs like this:
as §1

Compound in test [3]: Cc1ncc(-c2ccnc(Nc3ccc(S(C)(=O)=O)cc3)n2)n1C(C)C
In short, it runs like this:
as §1

Compound in test [4]: Cn1cc(-c2ccc3c(c2)CCN3C(=O)Cc2cccc(C(F)(F)F)c2)c2c(N)ncnc21
In short, it runs like this: as §1

Compound in test [5]: Cn1cc(-c2ccc3nnc(C(F)(F)c4ccc5ncccc5c4)n3n2)cn1
In short, it runs like this: as §1

Compound in a further test: Cn1cncc1[C@@](N)(c1ccc(Cl)cc1)c1ccc2c(c1)c(-c1cccc(Cl)c1)cc(=O)n2C [tipifarnib]
The procedure, abridged: as §1

Compound in another test: FC(F)(F)c1ccc(/C=C/c2nc(COc3ccc(CCCCn4ccnn4)cc3)co2)cc1 [mubritinib]
In short, it runs like this:
as §1

Of roughly 7,900 targets only a part is listed; those with a hit were picked by preference. About 0.6% of all pairs of compound and target were hits. Values without a mark were called inactive.

UniProt P49321, sequence (P49321 whole entry, looked up): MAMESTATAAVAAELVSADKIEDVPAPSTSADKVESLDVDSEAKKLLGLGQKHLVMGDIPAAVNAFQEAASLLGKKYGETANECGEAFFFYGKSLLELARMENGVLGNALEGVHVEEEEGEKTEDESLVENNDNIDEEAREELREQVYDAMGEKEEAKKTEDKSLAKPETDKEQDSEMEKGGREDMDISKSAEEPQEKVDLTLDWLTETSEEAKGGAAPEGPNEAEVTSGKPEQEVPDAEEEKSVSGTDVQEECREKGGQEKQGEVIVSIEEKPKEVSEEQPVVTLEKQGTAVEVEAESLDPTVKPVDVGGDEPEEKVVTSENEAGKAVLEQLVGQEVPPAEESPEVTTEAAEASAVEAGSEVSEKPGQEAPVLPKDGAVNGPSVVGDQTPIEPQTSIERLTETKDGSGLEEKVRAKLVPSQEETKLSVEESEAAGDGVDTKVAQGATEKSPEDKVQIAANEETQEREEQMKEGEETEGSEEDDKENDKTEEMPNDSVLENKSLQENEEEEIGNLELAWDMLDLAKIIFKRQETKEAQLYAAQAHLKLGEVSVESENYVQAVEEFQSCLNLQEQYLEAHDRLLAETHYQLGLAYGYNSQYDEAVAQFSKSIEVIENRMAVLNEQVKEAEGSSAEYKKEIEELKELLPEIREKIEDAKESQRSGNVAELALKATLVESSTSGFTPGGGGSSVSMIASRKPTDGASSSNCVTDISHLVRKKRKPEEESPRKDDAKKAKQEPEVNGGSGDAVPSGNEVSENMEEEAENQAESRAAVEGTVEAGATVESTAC
UniProt Q4G0T1, sequence (Q4G0T1 whole entry, looked up): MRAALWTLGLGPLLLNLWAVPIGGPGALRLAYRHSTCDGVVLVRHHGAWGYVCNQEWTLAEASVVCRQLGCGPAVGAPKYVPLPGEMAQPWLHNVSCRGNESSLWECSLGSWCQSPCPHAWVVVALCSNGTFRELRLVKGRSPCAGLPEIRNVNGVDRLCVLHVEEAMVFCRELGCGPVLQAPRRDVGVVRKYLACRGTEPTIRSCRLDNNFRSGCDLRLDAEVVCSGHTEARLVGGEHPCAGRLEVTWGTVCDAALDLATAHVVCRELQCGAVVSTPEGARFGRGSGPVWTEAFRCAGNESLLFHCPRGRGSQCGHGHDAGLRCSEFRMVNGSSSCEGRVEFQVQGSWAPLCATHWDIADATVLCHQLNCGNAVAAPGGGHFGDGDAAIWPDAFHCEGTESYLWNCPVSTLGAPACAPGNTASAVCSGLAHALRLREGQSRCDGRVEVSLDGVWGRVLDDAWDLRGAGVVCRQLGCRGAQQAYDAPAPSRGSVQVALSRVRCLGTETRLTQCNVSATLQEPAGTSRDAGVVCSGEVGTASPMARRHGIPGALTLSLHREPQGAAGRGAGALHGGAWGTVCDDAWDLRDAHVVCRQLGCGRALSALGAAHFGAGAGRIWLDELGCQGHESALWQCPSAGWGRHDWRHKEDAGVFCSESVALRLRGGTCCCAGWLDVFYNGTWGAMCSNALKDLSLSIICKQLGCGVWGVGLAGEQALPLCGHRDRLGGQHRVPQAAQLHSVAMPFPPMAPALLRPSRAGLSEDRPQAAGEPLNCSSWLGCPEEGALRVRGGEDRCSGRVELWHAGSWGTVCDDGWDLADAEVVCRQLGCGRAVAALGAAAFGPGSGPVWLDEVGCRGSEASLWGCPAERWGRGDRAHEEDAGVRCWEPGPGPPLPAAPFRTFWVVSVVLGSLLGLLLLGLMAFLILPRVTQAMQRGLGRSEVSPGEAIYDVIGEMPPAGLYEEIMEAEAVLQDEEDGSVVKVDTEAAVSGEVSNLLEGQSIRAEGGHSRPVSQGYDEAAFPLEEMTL
UniProt O75607, sequence (O75607 whole entry, looked up): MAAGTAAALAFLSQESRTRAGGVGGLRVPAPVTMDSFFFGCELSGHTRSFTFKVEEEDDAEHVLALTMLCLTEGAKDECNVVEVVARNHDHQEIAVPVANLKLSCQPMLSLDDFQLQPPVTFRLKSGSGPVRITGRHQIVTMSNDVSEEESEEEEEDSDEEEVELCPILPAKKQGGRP
UniProt Q8NI08, sequence (Q8NI08 whole entry, looked up): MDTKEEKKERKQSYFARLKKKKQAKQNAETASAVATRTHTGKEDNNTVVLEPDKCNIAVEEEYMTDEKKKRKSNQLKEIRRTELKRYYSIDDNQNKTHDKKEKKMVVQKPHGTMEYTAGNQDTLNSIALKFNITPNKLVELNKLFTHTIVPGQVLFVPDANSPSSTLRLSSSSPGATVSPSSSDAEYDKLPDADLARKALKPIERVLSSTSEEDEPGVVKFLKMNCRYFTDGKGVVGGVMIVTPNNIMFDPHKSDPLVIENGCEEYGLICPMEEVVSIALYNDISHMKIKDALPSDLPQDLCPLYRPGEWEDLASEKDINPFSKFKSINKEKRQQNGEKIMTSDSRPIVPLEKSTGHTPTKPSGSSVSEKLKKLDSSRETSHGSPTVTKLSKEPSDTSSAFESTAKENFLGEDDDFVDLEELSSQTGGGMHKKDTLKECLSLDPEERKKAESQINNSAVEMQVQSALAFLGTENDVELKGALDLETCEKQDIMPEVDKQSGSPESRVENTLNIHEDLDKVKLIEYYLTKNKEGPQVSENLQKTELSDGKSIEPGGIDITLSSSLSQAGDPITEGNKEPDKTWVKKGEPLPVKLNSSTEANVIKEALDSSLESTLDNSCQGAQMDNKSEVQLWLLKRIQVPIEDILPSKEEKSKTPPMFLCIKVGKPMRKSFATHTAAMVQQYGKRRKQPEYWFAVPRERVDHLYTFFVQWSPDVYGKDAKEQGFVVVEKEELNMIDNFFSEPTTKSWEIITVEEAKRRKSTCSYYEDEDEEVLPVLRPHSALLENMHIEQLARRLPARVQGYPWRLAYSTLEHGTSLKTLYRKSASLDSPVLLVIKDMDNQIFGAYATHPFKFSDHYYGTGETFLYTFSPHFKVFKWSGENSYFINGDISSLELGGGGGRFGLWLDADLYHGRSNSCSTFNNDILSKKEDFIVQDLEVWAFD
UniProt P53370, sequence (P53370 whole entry, looked up): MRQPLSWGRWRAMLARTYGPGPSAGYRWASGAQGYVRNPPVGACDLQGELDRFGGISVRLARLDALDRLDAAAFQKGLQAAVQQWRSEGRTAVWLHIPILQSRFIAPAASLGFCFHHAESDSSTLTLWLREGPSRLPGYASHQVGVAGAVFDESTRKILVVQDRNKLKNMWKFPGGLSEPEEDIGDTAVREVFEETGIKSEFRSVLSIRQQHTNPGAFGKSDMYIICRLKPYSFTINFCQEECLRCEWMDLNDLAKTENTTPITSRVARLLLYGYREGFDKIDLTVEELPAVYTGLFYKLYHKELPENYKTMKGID
UniProt Q9H1P3, sequence (Q9H1P3 whole entry, looked up): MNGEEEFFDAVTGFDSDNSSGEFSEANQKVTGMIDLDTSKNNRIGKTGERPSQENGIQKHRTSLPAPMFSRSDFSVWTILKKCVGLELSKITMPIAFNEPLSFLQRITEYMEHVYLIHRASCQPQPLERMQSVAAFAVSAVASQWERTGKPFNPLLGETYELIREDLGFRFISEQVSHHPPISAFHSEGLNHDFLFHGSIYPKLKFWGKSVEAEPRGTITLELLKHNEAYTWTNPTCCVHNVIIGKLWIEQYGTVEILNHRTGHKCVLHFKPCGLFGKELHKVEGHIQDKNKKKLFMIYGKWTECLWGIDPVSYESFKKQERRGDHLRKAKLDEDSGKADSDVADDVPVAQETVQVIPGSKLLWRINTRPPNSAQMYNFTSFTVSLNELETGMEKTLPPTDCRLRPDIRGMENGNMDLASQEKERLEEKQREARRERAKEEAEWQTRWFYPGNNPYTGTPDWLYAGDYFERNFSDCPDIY
UniProt O75438, sequence (O75438 whole entry, looked up): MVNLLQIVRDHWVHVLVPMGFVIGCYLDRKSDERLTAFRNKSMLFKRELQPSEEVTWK
UniProt Q6N063, sequence (Q6N063 whole entry, looked up): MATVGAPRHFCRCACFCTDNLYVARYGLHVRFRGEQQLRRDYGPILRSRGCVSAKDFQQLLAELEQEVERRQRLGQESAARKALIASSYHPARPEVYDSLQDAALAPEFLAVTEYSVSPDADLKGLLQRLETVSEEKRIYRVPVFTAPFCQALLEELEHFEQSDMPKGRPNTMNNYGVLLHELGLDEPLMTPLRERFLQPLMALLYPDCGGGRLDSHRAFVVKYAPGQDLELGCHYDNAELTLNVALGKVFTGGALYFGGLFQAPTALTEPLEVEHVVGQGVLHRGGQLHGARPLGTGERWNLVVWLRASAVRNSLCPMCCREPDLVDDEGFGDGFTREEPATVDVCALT
UniProt P03886, sequence (P03886 whole entry, looked up): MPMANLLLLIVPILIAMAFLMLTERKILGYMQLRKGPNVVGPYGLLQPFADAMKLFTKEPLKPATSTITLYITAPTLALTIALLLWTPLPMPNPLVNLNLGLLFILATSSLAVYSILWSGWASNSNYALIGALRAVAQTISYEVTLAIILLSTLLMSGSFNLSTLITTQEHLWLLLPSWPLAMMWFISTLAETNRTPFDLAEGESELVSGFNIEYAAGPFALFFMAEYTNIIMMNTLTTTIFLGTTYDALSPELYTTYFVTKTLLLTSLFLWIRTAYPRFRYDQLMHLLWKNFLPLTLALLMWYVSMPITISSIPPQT
UniProt Q9Y5B8, sequence (Q9Y5B8 whole entry, looked up): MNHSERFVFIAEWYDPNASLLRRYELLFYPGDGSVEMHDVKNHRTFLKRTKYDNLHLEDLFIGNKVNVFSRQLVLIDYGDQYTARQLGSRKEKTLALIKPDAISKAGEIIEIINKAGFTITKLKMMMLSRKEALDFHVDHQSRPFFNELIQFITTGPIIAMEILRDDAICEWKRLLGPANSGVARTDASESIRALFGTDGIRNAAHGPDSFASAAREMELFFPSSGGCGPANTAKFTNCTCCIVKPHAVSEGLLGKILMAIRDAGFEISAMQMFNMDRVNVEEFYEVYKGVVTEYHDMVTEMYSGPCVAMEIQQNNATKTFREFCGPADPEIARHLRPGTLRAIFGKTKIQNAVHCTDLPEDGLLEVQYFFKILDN
UniProt Q92686, sequence (Q92686 whole entry, looked up): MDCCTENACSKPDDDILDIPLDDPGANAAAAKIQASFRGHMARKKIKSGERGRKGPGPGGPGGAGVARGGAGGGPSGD

Consider NDUFA4 (UniProt O00483), for which the log2 fold change was -0.043 in the test with bafetinib; 0.014 in [1]; 0.024 in the test with nilotinib; 0.02 in [2]; 0.032 with dasatinib; -0.074 in test [3]. For the same target, the log2 fold change in test [4] was 0.039; in test [5], 0.239; with tipifarnib, 0.054; with mubritinib it was 0.018.

Consider OGFOD2 (UniProt Q6N063), for which the log2 fold change with bafetinib was 0.009; in [1], 0.171; in the test with nilotinib, 0.004; in test [2], -0.007; with dasatinib it was -0.04; in test [3] it was -0.023. Moreover, the log2 fold change in [4] is -0.011; in [5], 0.132; with mubritinib, 0.092.

With MITD1 (UniProt Q8WV92), the log2 fold change with bafetinib is -0.217; in [1], -0.006; with nilotinib it was -0.065; in test [2], -0.035; with dasatinib it was 0.006; in test [3], -0.101. The log2 fold change is 0.01 in [4], 0.009 in [5], 0.098 with tipifarnib and -0.108 in the test with mubritinib.

As to NPM3 (UniProt O75607), the log2 fold change in the test with bafetinib was 0.017; in [1], -0.027; with nilotinib, -0.045; in test [2], 0.062; in the test with dasatinib, 0.101; in test [3], -0.121. Moreover, the log2 fold change in [4] was 0.043; in test [5] it was -0.028; with tipifarnib it was 0.071; in the test with mubritinib, -0.035.

In the case of NCOA7 (UniProt Q8NI08), the log2 fold change is -0.017 with bafetinib; 0.154 in [1]; -0.044 with nilotinib; -0.046 in [2]; -0.144 with dasatinib; -0.039 in test [3]. Moreover, the log2 fold change is 0.085 in [4], 0.004 in test [5], -0.125 with tipifarnib and 0.054 in the test with mubritinib.

Turning to NASP (UniProt P49321), the log2 fold change with bafetinib was -0.036; in [1], 0.011; in the test with nilotinib it was -0.013; in test [2] it was -0.032; in the test with dasatinib, -0.027; in test [3], 0. The log2 fold change was -0.02 in test [4], 0.009 in test [5], -0.026 with tipifarnib and 0.026 with mubritinib.

For the target MT-ND1 (UniProt P03886), the log2 fold change was -0.199 in the test with bafetinib; 0.102 with nilotinib; -0.079 in test [2]; -0.149 with dasatinib; -0.061 in [3]; 0.066 in [4]. For the same target, the log2 fold change in test [5] is -0.036; with tipifarnib, 0.633 (active); with mubritinib, 0.114.

Take NOLC1 isoform 3 (UniProt Q14978): in [4], the log2 fold change is -0.015.

In the case of NRGN (UniProt Q92686), the log2 fold change with bafetinib was -0.199; in [1], -0.581; in the test with nilotinib, 0.004; in [2] it was -0.199; in test [3] it was -0.088; in test [5], 0.074. Moreover, the log2 fold change with tipifarnib was -0.055.

Take OSBPL2 (UniProt Q9H1P3): the log2 fold change was 0.37 in test [4], -0.009 with tipifarnib and 0.465 in the test with mubritinib.

Consider NEU3 isoform 2 (UniProt Q9UQ49), for which the log2 fold change with tipifarnib is 0.044.

With NDUFB1 (UniProt O75438), the log2 fold change in the test with bafetinib was -0.116; in test [1], 0.028; in the test with nilotinib, 0.095; in [2], 0.009; in [3], -0.028; in test [4], 0.004. For the same target, the log2 fold change is 0.038 in the test with tipifarnib and 0.022 with mubritinib.

Take MRPS21 (UniProt P82921): the log2 fold change with bafetinib is 0.382; with nilotinib, -0.347; in test [2] it was 0.137; in the test with dasatinib it was -0.284; in [3] it was -0.002; in [4], 0.036. In addition, the log2 fold change in test [5] was 0.017; with tipifarnib, -0.028; with mubritinib it was 0.277.

As to NCOA5 (UniProt Q9HCD5), the log2 fold change in test [1] was -0.04; with nilotinib, -0.428; in test [2] it was -0.92 (active); with dasatinib, -0.043; in test [3] it was 0.218; in test [5], -0.203. Besides, the log2 fold change in the test with tipifarnib is 0.164.

For the target NME7 (UniProt Q9Y5B8), the log2 fold change with bafetinib is -0.14; in test [1], 0.071; with dasatinib, -0.245; in test [4] it was -0.044; in [5], 0.009; with tipifarnib, -0.001. Further, in the test with mubritinib, the log2 fold change is -0.279.

Turning to MSANTD2 (UniProt Q6P1R3), the log2 fold change with dasatinib is -0.042.

As to NA isoform 3 (UniProt Q4G0T1), the log2 fold change with bafetinib was -0.198; with nilotinib it was -0.021; in test [2] it was -0.009; in the test with dasatinib it was -0.093; in test [3], 0.01; in test [4], -0.065. In addition, the log2 fold change was 0.059 in [5], -0.066 with tipifarnib and -0.066 with mubritinib.

In the case of NIPSNAP2 (UniProt C9J7B1), the values for the log2 fold change in the test with bafetinib and with mubritinib were -0.045 and 0.173, respectively.

As for NUDT6 (UniProt P53370), the log2 fold change with nilotinib is -0.1; in test [2], 0.083; with dasatinib it was -0.005; in [3], 0.08; in [4], 0.426; in [5], 0.05. Also, the log2 fold change in the test with tipifarnib is -0.022; with mubritinib it was -0.049.

As to NPC1L1 (UniProt Q9UHC9), the log2 fold change in the test with bafetinib is -0.05; with nilotinib, 0.659; in test [2], 0.52; in the test with dasatinib, -0.117; in [3], -0.384 (active); in test [4] it was 0.012. In addition, the log2 fold change with tipifarnib is 0.094; with mubritinib, 0.008.

OAF (UniProt Q86UD1): the log2 fold change in test [5] is 0.199; in the test with mubritinib it was -0.104.
